Measurements as given in PubChem BioAssay (NCATS).
Inconclusive results are not listed. The source made the active and inactive calls. Unless noted, calls come from the whole dose curve; as a rule, active = well fitted curve in the direction sought with a large enough effect; inconclusive = small, poorly fitted or top-dose-only effect, or another doubt; inactive = no such curve, though single readings can be large; an effect the other way counts as inactive or inconclusive.

Legend:
[1] = test system: Zika virus NS2B-NS3 protease (unlinked); assay: Optimization of GU AMC qHTS for Zika virus inhibitors: Unlinked NS2B-NS3 protease assay (AID 1347151);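 note: 0% = no-inhibitor control and -100% = no-enzyme control; nearly all actives have a fitted effect of over 80% in size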
Outline: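 Noncovalent complex of NS2B hydrophilic domain and NS3 protease domain, 25 nM final, in 10 mM Tris-HCl pH 8.0, 0.01% Tween 20. AMC fluorescence change over 15 min at room temperature was fitted to a 4-parameter Hill equation.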

[2] = test system: Zika virus NS2B-NS3 protease (linked); assay: 384 well plate NINDS AMC confirmatory qHTS for Zika virus inhibitors (AID 1347163);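 note: linked protease at 5 30 or 60 nM final depending on run; fluorescence of AMC released from Ac-VKTGKR-AMC peptide cleaved by the protease; top concentration of the series differs between compounds; 0% = no-inhibitor control and -100% = no-enzyme control; nearly all actives have a fitted effect of over 50% in size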
Outline: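 Enzyme (5, 30 or 60 nM final) first met test compounds for ~15 min. The AMC-tagged peptide Ac-VKTGKR-AMC followed at 30 microM. Fluorescence was then recorded at 25 min and scaled against no-enzyme and no-inhibitor wells.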

CP265 = assay: qHTS profiling for inhibitors of Plasmodium falciparum proliferation (AID 504749); note: potency is the fitted concentration of half-maximal effect; nearly all actives have a fitted effect of over 60% in size; conditions: P. falciparum in erythrocytes, SYBR Green DNA, 72 h; series mostly up to 28.7 µM
Outline: (§1)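 In a 72 h erythrocytic culture (37 C, humidified, 5% CO2) at 2.5% hematocrit and 0.3% starting parasitemia, compounds were tested; SYBR Green I in detergent lysis buffer stained parasite DNA overnight.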

ECU = assay: as above; conditions: P. falciparum in erythrocytes, SYBR Green DNA, 72 h; series mostly up to 28.7 µM
Outline: as §1

HB3 = assay: as above; conditions: P. falciparum in erythrocytes, SYBR Green DNA, 72 h; series mostly up to 28.7 µM
Outline: as §1

N140 = assay: as above; conditions: P. falciparum in erythrocytes, SYBR Green DNA, 72 h; series mostly up to 28.7 µM
Outline: as §1

P94_40 = assay: as above; conditions: P. falciparum in erythrocytes, SYBR Green DNA, 72 h; series mostly up to 28.7 µM
Outline: as §1

PC26 = assay: as above; conditions: P. falciparum in erythrocytes, SYBR Green DNA, 72 h; series mostly up to 28.7 µM
Outline: as §1

TAB109 = assay: as above; conditions: P. falciparum in erythrocytes, SYBR Green DNA, 72 h; series mostly up to 28.7 µM
Outline: as §1

TAB113 = assay: as above; conditions: P. falciparum in erythrocytes, SYBR Green DNA, 72 h; series mostly up to 28.7 µM
Outline: as §1

[3] = target: Alpha-galactosidase A (Homo sapiens) (UniProt P06280); assay: Counterscreen for Glucocerebrosidase Inhibitors: qHTS Assay for Human alpha-Galactosidase at pH 4.5 (AID 992); note: 0% is about no effect
Chain of Alpha-galactosidase A (Homo sapiens) (P06280 whole entry, looked up): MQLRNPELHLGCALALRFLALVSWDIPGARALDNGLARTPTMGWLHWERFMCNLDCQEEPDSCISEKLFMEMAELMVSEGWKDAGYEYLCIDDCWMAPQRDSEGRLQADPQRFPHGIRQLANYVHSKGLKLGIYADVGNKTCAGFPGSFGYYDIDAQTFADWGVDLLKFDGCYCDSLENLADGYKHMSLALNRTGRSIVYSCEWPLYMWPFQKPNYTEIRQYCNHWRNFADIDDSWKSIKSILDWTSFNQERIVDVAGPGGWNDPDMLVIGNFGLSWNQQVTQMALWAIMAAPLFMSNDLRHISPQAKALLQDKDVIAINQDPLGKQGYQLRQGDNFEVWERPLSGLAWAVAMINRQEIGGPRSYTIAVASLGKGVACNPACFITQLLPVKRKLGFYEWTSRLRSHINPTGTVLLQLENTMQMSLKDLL
Outline: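 Steps: enzyme (2 nM final), then compound across 0.7 nM to 77 uM, then 80 uM fluorogenic galactopyranoside substrate; incubate 20 min at room temperature; quench at pH 10; measure fluorescence at 365/440 nm.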

[4] = target: alpha-glucosidase (Oryza sativa, rice) (UniProt Q653V4); assay: Counterscreen for Glucocerebrosidase Inhibitors: qHTS Assay for Rice alpha-Glucosidase at pH 5.0 (AID 997);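 note: 0% = full activity with enzyme and -100% = basal without enzyme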
Outline: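 Endpoint fluorogenic assay at pH 5.0: compounds (0.7 nM to 77 uM) titrated against 4 nM rice enzyme and 400 uM 4-MU-alpha-glucoside for 20 min at room temperature; NaOH/glycine stop, read ex 365/em 440 nm, Hill-fitted AC50.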

[5] = Stat Signaling Pathway (AID 446; active = well fitted curve in either direction with a large enough effect, not every such curve was filed as active;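 note: ME-180 cervical cancer cells given 40 pM IL-6 alongside compound; SIE-controlled beta-lactamase reporter measured as 460/530 nm FRET emission ratio; % is set by controls: 0 for no effect and ±100 for the full control effect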); conditions: ME-180 (cervical carcinoma) SIE beta-lactamase reporter, IL-6 stimulated, 5 h
Outline: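 Normalization used AC90 stimulation (300 pM IL-6) and AC90 inhibition (125 nM pan-JAK inhibitor at 40 pM IL-6). The underlying signal is SIE-driven beta-lactamase in ME-180 cells after 5 h IL-6 exposure with compound.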

[6] = target: 3',5'-cyclic-AMP phosphodiesterase 4B (Homo sapiens) (UniProt Q07343); assay: qHTS Assay for Inhibitors of PDE-IV (AID 607; active = well fitted activation curve with a large enough effect in the main read-out, with a control signal flat, not every such curve was filed as active; note: % of control where 0% means no effect)
Chain of 3',5'-cyclic-AMP phosphodiesterase 4B (Homo sapiens) (Q07343 whole entry, looked up): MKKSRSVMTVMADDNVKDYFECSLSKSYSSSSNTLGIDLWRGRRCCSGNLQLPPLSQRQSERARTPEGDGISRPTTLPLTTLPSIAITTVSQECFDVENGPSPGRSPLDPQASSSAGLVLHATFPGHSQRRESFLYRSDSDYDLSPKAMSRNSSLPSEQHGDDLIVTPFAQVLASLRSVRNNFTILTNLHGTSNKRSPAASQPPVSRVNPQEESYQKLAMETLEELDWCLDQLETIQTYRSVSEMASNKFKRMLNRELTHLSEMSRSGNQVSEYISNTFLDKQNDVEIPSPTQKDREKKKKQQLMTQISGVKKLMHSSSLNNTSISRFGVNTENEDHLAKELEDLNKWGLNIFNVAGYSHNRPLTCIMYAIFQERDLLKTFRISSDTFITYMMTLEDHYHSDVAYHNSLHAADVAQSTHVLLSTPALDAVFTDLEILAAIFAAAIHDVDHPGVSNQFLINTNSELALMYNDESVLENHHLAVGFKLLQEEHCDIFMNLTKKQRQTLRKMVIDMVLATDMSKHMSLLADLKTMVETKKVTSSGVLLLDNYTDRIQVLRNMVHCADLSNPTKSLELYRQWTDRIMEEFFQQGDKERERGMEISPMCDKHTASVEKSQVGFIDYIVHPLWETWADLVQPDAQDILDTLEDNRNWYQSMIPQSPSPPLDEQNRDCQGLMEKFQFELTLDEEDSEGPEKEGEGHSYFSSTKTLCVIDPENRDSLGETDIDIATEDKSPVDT
Outline: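 HEK293 ACTOne cells with CNG channel (1000/well), endogenous PDE4; membrane potential dye, compounds up to 22.9 uM final. Fluorescence Ex 535/Em 590; RO 20-1724 (100 uM final) as reference.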

[7] = qHTS profiling of the MIPE4 collection as inhibitors of Plasmodium falciparum (3D7) proliferation (AID 743344; call rule not given here;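 note: scaled between DMSO vehicle wells and 0.29 µM artemisinin as full inhibition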); conditions: P. falciparum 3D7 in erythrocytes, SYBR Green DNA fluorescence, 72 h; at 28.5 µM (top of the series)
Outline: (§2)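 Parasite DNA was quantified by SYBR Green I fluorescence (ex 485, em 535 nm) after overnight lysis in saponin/Triton buffer at room temperature. Cultures at 0.3% parasitemia and 2.5% hematocrit were first exposed to compound for 72 h at 37 C; signals were normalised to artemisinin (0.29 uM) and vehicle wells.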

[8] = qHTS profiling of the MIPE4 collection as inhibitors of Plasmodium falciparum (DD2) proliferation (AID 743345; call rule not given here); conditions: P. falciparum Dd2 in erythrocytes, SYBR Green DNA, 72 h; at 28.5 µM (top of the series)
Outline: as §2

[9] = qHTS profiling of the MIPE4 collection as inhibitors of Plasmodium falciparum (DD2) proliferation (Rep 2) (AID 743346; call rule not given here); conditions: P. falciparum Dd2 in erythrocytes, SYBR Green DNA, 72 h; at 28.5 µM (top of the series)
Outline: as §2

[10] = qHTS profiling of the MIPE4 collection as inhibitors of Plasmodium falciparum (HB3) proliferation (AID 743347; call rule not given here;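 note: plate controls were DMSO vehicle wells for no effect and artemisinin wells for full effect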); conditions: P. falciparum HB3 in erythrocytes, SYBR Green DNA, 72 h; at 28.5 µM (top of the series)
Outline: as §2

[11] = target: Rap guanine nucleotide exchange factor 3 (Homo sapiens) (UniProt O95398); assay: Confirmatory qHTS for agonist of cAMP-regulated guanine nucleotide exchange factor 3 (EPAC1) (AID 1645881);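 note: EPAC1 catalysed release of BODIPY-GDP from Rap1B seen as fluorescence loss; 100% = effect of cAMP agonist control; nearly all actives have a fitted effect of over 75% in size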
Chain of Rap guanine nucleotide exchange factor 3 (Homo sapiens) (O95398 whole entry, looked up): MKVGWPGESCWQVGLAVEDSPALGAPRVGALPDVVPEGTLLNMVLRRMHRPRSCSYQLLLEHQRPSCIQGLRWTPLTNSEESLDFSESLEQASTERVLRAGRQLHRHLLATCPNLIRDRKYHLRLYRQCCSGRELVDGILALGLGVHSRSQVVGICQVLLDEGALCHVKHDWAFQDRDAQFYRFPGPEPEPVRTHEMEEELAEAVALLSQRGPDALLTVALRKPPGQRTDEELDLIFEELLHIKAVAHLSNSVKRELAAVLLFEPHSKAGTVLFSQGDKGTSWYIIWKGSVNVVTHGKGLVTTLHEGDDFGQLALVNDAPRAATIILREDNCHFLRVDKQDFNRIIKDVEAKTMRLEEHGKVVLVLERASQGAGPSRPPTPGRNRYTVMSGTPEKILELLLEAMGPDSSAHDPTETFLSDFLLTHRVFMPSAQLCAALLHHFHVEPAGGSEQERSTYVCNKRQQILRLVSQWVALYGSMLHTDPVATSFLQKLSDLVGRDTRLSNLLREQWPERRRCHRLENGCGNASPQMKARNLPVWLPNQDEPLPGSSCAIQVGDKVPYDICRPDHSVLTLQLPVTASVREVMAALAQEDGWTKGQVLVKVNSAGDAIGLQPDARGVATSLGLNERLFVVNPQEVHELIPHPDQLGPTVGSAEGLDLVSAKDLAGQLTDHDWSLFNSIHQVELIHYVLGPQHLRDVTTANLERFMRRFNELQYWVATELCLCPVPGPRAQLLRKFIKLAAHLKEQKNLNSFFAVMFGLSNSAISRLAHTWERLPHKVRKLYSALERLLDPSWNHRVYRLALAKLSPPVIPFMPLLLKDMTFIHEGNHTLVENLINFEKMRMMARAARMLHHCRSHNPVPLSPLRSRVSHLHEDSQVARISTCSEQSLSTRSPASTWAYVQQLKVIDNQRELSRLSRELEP

[12] = target: Rap guanine nucleotide exchange factor 4 (Homo sapiens) (UniProt Q8WZA2); assay: Confirmatory qHTS for agonist of cAMP-regulated guanine nucleotide exchange factor 4 (EPAC2) (AID 1645884);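 note: nucleotide exchange releases bodipy-GDP from Rap1 and this lowers its fluorescence; % is set by controls: 0 for no effect and ±100 for the full control effect; nearly all actives have a fitted effect of over 65% in size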
Chain of Rap guanine nucleotide exchange factor 4 (Homo sapiens) (Q8WZA2 whole entry, looked up): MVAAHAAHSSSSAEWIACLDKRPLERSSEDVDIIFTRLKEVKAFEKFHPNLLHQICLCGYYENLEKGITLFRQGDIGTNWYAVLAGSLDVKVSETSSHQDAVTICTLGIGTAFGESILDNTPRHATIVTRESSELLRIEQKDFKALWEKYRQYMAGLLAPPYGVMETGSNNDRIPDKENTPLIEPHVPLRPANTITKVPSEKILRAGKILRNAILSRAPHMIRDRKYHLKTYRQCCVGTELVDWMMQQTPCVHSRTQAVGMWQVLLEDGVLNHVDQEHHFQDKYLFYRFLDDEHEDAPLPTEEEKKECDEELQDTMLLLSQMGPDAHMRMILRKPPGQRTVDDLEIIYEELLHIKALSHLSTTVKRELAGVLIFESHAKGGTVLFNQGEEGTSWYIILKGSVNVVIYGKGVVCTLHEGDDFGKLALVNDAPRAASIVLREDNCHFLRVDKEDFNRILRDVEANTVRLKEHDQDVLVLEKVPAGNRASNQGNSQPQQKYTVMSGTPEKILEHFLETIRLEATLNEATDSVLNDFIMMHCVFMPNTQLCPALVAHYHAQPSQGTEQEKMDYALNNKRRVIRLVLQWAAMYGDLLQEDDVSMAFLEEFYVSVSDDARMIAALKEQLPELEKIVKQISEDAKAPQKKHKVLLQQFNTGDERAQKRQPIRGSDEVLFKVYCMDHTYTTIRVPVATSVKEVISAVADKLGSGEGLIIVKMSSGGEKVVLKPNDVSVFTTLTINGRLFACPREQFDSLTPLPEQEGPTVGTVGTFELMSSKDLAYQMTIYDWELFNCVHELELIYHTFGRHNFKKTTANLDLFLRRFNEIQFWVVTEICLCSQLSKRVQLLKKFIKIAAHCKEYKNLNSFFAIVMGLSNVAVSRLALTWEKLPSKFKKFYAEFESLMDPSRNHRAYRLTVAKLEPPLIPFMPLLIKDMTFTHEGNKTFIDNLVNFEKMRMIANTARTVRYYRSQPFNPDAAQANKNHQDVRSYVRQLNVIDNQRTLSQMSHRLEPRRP

For `CC[C@H](C)[C@H]1O[C@]2(CC[C@@H]1C)C[C@@H]1C[C@@H](C/C=C(\C)[C@@H](O[C@H]3C[C@H](OC)[C@@H](O[C@H]4C[C@H](OC)[C@@H](O)[C@H](C)O4)[C@H](C)O3)[C@@H](C)/C=C/C=C3\CO[C@@H]4[C@H](O)C(C)=C[C@@H](C(=O)O1)[C@]34O)O2`, the Potency [1] was “inactive” and the Potency [2] was “inactive”.

For `O=C(CC1NCCC[C@H]1O)Cn1cnc2cc(Br)c(Cl)cc2c1=O` (stereo not given in full), the Potency (CP265) was 5.01 µM (active), the Potency (ECU) was 5.01 µM (active) and the Potency (HB3) was 2 µM (active). For the same molecule, the Potency (N140) was 3.16 µM (active), the Potency (P94_40) was 1.41 µM (active) and the Potency (PC26) was 3.79 µM (active). For the same molecule, the Potency (TAB109) was 794 nM (active) and the Potency (TAB113) was 2.24 µM (active).

For `CN1CCN(CCC=C2c3ccccc3Sc3ccc(S(=O)(=O)N(C)C)cc32)CC1`, the outcome [3] was “inactive” and the outcome [4] was “inactive”.

In the case of `CCOC(=O)CCC(=O)O[C@H]1[C@H](O[C@@H]2[C@@H](C)[C@H](O[C@H]3C[C@@](C)(OC)[C@@H](O)[C@H](C)O3)[C@@H](C)C(=O)O[C@H](CC)[C@@](C)(O)[C@H](O)[C@@H](C)C(=O)[C@H](C)C[C@@]2(C)O)O[C@H](C)C[C@@H]1N(C)C`, the activity, negative = inhibition ([5]; at 17.2 µM (top of the series)) is reported as 1.81% (inactive).

In the case of `COc1cc(/C=C(\C#N)C(N)=O)cc(CSc2nc3ccccc3s2)c1O`, the Potency [6] is reported as “inactive”.

`O=C(O)c1ccc2c3c1cccc3c(=O)n1c3ccccc3nc21` showed a parasite growth, % of DMSO control [7] of 91.8%, a parasite growth remaining, % of DMSO control (lower = more inhibition) [8] of 97.7% and a parasite growth, % of control (lower = inhibition) [9] of 85.8%. The growth, % of control [10] was 60.1%.

In the case of `CCC(=O)O[C@H]1CC[C@H]2[C@@H]3CCc4cc(O)ccc4[C@H]3CC[C@]12C`, the outcome [11] is reported as “inactive” and the outcome [12] is reported as “inactive”.

Molecule `CC1(C)N=C(N)N=C(N)N1c1ccc(Cl)cc1` has a parasite growth, % of DMSO control [7] of 5.76%, a parasite growth remaining, % of DMSO control (lower = more inhibition) [8] of 13.5% and a parasite growth, % of control (lower = inhibition) [9] of 19.9%. It also gave a growth, % of control [10] of 2.49%.

For `CC(C)=CCC/C(C)=C/CC/C(C)=C/CSc1ccccc1C(=O)O`, the activity, negative = inhibition ([5]; at 38 µM (top of the series)) was 1.75% (inactive), the Potency [6] was “inactive” and the outcome [3] was “inactive”. The outcome [4] was “inactive”.

For `C#C[C@]1(OC(C)=O)CC[C@H]2[C@@H]3CCC4=CC(=O)CC[C@@H]4[C@H]3CC[C@@]21C`, the outcome [11] was “inactive” and the outcome [12] was “inactive”.
